Experimental data as given in publication PMC7862700, “An all-to-all approach to the identification of sequence-specific readers for epigenetic DNA modifications on cytosine”.

Tests used:
Experiment in all cases: DAPPL (digital affinity profiling via proximity ligation, sequencing); 10 mM Tris-HCl pH 7.5, 50 mM NaCl, 1 mM DTT, 4% glycerol, room temperature, 30 min; GST-TFs on glutathione beads, 16-mer random dsDNA library, 0.1% formaldehyde crosslink after washing; high values mean tight binding
FEV = biological target: T1, FEV (Homo sapiens, UniProt Q99581 1-238); settings: protein: recombinant; tags: N-terminal GST; dsDNA, one strand shown
T1 sequence: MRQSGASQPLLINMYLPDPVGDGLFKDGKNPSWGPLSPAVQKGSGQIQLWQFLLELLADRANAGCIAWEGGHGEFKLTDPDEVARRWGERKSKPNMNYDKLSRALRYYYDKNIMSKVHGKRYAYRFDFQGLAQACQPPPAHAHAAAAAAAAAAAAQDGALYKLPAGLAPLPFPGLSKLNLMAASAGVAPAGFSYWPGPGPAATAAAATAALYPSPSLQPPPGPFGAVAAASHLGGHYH
Method in brief: (§1)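 Each value of binding signal is a hexamer's read frequency for a factor divided by the same hexamer's frequency in the tag-only sample. Barcoded, bead-captured GST fusions of human transcription factors made in yeast were pooled with that sample and incubated with 200 nmole of a random double-stranded 16-mer DNA library in Tris/NaCl/DTT/glycerol buffer at room temperature for 30 min. Washing, 0.1% formaldehyde crosslinking, proximity ligation, PCR and Illumina NextSeq500 sequencing followed.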

ETV5 = ETV5 (Homo sapiens, UniProt P41161 1-510); settings: protein: recombinant; tags: N-terminal GST; dsDNA, one strand shown
Chain of ETV5 (P41161 whole entry): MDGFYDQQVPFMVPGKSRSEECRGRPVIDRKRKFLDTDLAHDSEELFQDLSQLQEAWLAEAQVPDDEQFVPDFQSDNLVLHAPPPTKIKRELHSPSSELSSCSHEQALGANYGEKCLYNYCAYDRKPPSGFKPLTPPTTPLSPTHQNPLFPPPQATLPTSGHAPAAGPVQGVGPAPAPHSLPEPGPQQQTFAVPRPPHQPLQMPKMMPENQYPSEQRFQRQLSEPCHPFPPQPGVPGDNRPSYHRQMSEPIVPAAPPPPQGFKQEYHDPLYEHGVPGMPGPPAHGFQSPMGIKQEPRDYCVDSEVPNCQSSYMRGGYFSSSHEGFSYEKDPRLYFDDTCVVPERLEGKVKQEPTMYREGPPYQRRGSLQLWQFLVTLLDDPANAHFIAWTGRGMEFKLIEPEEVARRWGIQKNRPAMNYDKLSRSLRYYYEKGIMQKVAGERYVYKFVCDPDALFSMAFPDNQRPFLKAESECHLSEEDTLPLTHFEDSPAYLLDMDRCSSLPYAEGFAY
Method in brief: as §1

HSF1 = HSF1 (Homo sapiens, UniProt Q00613 1-529); settings: protein: recombinant; tags: N-terminal GST; chain copies: 3; dsDNA, one strand shown
Chain of HSF1 (Q00613 whole entry): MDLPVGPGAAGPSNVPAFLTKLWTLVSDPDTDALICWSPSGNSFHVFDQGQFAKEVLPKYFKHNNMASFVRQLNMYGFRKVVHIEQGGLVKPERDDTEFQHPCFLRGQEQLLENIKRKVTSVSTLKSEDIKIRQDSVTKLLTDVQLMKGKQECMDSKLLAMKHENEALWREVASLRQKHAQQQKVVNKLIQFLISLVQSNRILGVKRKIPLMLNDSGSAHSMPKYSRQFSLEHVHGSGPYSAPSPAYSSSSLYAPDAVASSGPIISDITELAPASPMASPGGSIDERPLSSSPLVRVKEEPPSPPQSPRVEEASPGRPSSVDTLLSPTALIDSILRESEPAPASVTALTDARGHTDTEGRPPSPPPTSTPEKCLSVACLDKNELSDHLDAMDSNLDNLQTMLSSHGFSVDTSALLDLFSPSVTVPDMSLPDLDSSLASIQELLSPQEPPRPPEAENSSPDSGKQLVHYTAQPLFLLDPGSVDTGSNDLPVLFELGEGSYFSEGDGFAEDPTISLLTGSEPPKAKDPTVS
Method in brief: as §1

SPIC = biological target: T2, SPIC (Homo sapiens, UniProt Q8N5J4 1-248); settings: protein: recombinant; tags: N-terminal GST; dsDNA, one strand shown
T2 sequence: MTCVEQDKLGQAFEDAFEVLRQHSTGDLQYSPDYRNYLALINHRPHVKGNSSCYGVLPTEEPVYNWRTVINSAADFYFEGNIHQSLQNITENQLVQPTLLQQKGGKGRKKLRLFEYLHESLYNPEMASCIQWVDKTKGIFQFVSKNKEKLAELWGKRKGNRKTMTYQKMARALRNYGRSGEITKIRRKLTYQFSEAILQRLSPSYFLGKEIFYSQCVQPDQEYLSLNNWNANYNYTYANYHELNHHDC
Method in brief: as §1

ELF4 = ELF4 (Homo sapiens, UniProt Q99607 1-663); settings: protein: recombinant; tags: N-terminal GST; dsDNA, one strand shown
Chain of ELF4 (Q99607 whole entry): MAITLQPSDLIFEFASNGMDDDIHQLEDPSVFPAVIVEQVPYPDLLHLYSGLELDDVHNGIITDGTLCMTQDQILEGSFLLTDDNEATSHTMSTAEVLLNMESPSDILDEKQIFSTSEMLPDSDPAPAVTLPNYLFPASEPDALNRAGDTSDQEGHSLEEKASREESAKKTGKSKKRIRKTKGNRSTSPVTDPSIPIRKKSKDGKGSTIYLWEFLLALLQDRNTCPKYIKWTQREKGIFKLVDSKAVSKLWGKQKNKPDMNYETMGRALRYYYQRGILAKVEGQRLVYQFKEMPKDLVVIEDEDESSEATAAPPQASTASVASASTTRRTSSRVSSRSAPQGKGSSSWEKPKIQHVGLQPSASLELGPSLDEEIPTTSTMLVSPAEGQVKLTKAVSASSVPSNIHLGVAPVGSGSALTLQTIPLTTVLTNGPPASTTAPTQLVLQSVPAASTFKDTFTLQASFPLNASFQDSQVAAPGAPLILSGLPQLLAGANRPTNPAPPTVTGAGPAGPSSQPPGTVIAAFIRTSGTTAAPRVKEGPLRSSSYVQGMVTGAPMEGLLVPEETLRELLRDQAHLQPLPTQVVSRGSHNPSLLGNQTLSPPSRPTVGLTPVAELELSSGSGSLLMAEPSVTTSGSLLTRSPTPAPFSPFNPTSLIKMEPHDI
Method in brief: as §1

ELK4 = biological target: T3, ELK4 (Homo sapiens, UniProt P28324-2 1-405); settings: protein: recombinant; tags: N-terminal GST; dsDNA, one strand shown
T3 sequence: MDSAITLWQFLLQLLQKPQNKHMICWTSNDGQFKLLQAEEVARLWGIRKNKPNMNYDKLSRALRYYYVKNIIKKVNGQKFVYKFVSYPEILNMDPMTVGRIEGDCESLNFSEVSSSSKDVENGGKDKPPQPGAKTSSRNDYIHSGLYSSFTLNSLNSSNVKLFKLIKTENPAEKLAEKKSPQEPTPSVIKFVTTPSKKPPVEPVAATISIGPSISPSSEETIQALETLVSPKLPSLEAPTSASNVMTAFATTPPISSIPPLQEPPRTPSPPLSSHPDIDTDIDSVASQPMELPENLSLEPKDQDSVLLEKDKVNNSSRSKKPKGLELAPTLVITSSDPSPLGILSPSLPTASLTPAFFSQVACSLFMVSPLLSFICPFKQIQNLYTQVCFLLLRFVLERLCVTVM
Method in brief: as §1

ETV2 = biological target: T4, ETV2 (Homo sapiens, UniProt O00321 1-342); settings: protein: recombinant; tags: N-terminal GST; dsDNA, one strand shown
T4 sequence: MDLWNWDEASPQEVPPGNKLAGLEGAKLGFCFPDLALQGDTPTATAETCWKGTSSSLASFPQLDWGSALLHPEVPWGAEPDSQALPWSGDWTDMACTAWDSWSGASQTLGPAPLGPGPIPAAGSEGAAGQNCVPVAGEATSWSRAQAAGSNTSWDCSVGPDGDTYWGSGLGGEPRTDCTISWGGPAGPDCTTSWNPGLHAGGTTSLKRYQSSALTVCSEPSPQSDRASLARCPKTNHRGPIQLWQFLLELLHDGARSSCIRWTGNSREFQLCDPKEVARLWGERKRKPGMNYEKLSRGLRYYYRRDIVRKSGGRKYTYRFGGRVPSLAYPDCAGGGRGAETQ
Method in brief: as §1

ELF3 = biological target: T5, ELF3 (Homo sapiens, UniProt P78545 1-371); settings: protein: recombinant; tags: N-terminal GST; dsDNA, one strand shown
T5 sequence: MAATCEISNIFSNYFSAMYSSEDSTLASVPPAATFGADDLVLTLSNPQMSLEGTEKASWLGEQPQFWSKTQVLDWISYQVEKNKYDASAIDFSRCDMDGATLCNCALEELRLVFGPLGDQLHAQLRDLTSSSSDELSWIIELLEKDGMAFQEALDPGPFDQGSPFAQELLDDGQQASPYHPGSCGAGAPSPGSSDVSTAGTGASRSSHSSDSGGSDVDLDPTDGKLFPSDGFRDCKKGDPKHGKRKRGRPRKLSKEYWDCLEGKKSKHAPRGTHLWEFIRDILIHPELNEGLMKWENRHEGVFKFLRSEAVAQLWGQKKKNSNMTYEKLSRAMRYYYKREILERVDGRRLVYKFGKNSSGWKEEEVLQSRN
Method in brief: as §1

CRX = CRX (Homo sapiens, UniProt O43186 1-299); settings: protein: recombinant; tags: N-terminal GST; dsDNA, one strand shown
Chain of CRX (O43186 whole entry): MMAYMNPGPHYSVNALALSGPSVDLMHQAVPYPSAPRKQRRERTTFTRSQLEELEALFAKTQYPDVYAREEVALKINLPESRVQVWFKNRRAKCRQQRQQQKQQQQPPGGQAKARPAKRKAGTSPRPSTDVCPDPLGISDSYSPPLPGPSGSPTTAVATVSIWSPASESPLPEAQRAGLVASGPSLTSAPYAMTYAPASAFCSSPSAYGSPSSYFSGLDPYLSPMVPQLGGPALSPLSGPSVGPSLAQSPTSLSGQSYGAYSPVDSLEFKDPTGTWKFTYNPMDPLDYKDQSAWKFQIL
Method in brief: as §1

ETV1 = ETV1 (Homo sapiens, UniProt P50549 1-477); settings: protein: recombinant; tags: N-terminal GST; dsDNA, one strand shown
Chain of ETV1 (P50549 whole entry): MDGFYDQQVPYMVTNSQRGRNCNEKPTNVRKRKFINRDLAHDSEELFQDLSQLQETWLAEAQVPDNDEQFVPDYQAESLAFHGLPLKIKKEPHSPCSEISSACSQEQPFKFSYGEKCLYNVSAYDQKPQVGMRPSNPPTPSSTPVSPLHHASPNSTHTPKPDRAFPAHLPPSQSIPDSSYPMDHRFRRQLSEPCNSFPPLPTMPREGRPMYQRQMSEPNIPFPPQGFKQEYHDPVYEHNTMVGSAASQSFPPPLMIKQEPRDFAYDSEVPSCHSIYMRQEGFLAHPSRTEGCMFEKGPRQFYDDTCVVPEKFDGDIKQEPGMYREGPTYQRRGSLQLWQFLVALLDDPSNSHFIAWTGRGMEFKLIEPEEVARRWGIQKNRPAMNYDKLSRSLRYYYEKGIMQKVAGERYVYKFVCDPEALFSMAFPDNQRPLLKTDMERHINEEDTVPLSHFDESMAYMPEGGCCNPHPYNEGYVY
Method in brief: as §1

ERF = biological target: T6, ERF (Homo sapiens, UniProt P50548 1-548); settings: protein: recombinant; tags: N-terminal GST; dsDNA, one strand shown
T6 sequence: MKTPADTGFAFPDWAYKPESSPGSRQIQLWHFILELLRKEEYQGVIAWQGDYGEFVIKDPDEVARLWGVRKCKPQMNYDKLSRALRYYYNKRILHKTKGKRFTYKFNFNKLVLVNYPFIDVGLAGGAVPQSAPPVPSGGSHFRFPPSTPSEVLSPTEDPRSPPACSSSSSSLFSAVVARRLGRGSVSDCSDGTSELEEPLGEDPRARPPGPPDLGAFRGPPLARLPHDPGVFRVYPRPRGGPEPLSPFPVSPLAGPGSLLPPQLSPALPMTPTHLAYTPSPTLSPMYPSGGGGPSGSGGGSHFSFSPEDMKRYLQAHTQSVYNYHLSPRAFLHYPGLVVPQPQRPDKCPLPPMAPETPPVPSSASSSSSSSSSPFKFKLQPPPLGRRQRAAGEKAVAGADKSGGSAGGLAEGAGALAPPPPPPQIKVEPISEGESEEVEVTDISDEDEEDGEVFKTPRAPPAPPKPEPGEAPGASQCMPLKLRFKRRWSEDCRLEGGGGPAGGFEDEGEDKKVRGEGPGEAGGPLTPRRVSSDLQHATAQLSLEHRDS
Method in brief: as §1

ETV3L = biological target: T7, ETV3L (Homo sapiens, UniProt Q6ZN32 1-361); settings: protein: recombinant; tags: N-terminal GST; dsDNA, one strand shown
T7 sequence: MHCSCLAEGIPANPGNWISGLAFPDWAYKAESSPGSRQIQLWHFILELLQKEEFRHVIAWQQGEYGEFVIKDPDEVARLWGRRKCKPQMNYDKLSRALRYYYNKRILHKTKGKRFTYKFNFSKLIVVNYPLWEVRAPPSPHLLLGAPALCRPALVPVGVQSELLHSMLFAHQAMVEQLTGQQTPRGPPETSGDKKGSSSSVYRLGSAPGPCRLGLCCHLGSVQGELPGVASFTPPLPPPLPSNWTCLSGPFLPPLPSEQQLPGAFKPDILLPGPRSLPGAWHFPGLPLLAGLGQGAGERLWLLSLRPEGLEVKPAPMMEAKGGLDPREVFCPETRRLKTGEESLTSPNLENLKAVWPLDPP
Method in brief: as §1

ETS2 = biological target: T8, ETS2 (Homo sapiens, UniProt P15036 1-469); settings: protein: recombinant; tags: N-terminal GST; dsDNA, one strand shown
T8 sequence: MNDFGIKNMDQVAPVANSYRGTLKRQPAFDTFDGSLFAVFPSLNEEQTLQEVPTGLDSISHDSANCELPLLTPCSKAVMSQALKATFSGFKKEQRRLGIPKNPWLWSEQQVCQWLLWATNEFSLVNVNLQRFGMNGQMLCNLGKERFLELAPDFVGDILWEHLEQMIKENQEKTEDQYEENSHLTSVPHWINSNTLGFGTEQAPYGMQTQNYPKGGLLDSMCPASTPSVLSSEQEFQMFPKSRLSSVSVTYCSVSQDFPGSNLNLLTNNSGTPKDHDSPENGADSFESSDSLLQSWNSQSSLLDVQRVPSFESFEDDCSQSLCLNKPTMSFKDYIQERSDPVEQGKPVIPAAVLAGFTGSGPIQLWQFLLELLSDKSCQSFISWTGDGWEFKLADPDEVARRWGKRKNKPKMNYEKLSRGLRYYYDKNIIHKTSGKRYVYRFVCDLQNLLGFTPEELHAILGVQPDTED
Method in brief: as §1

SPDEF = biological target: T9, SPDEF (Homo sapiens, UniProt O95238 1-335); settings: protein: recombinant; tags: N-terminal GST; dsDNA, one strand shown
T9 sequence: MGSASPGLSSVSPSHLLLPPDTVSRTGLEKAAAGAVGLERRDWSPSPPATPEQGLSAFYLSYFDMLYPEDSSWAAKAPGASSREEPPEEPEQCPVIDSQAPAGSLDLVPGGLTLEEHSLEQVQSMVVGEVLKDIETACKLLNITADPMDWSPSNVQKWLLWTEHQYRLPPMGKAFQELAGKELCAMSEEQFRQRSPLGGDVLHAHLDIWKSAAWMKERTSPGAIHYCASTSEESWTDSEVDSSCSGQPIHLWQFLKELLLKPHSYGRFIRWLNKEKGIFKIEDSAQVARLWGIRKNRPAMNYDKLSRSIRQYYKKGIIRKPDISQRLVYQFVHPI
Method in brief: as §1

ETV7 = biological target: T10, ETV7 (Homo sapiens, UniProt Q9Y603 1-341); settings: protein: recombinant; tags: N-terminal GST; dsDNA, one strand shown
T10 sequence: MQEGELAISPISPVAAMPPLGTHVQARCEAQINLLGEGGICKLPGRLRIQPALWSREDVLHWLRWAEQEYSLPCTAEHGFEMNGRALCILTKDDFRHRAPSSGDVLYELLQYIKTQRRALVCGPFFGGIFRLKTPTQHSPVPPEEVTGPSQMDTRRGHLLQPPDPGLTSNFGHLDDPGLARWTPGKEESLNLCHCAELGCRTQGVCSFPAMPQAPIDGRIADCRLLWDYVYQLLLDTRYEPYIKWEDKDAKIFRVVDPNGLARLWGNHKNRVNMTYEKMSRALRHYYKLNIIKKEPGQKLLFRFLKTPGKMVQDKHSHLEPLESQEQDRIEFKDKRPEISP
Method in brief: as §1

ELF5 = biological target: T11, ELF5 (Homo sapiens, UniProt Q9UKW6-2 1-255); settings: protein: recombinant; tags: N-terminal GST; dsDNA, one strand shown
T11 sequence: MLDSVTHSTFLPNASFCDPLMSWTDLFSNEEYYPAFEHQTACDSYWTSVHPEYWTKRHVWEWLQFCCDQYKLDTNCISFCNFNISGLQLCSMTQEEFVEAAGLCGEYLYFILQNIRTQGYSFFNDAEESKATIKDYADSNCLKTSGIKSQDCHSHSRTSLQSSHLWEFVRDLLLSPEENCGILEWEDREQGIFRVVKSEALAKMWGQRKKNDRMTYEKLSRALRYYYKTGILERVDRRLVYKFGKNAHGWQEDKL
Method in brief: as §1

ETV3 = biological target: T12, ETV3 (Homo sapiens, UniProt P41162-2 1-143); settings: protein: recombinant; tags: N-terminal GST; dsDNA, one strand shown
T12 sequence: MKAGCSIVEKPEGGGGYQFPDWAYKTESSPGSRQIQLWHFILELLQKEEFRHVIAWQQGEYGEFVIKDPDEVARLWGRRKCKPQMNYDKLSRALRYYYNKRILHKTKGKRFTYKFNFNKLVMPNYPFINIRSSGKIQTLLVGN
Method in brief: as §1

ETV6 = ETV6 (Homo sapiens, UniProt P41212 1-452); settings: protein: recombinant; tags: N-terminal GST; dsDNA, one strand shown
Chain of ETV6 (P41212 whole entry): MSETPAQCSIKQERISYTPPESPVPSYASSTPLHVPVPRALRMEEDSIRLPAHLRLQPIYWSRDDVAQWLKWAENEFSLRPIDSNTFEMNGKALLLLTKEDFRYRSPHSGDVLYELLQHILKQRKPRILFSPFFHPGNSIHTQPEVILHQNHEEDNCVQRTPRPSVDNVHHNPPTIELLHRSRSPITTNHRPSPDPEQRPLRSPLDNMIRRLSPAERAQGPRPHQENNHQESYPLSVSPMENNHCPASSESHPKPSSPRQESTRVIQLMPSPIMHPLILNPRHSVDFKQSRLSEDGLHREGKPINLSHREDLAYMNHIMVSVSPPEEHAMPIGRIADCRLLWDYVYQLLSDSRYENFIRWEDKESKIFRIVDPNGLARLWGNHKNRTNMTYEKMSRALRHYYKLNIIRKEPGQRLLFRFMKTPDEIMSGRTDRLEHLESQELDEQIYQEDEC
Method in brief: as §1

Which binding signal (FEV) does the source give for TGTTAT here?
Its binding signal is 1.34 fold enrichment (6-mer frequency, TF over GST control).

What about the binding signal (ETV5) of the same sequence?
Its binding signal is 1.34 fold enrichment (6-mer frequency, TF over GST control).

And the binding signal (HSF1)?
Its binding signal is 1.31 fold enrichment (6-mer frequency, TF over GST control).

And the binding signal (SPIC)?
Its binding signal is 1.45 fold enrichment (6-mer frequency, TF over GST control).

And the binding signal (ELF4)?
Its binding signal is 1.39 fold enrichment (6-mer frequency, TF over GST control).

What about the binding signal (ELK4) of the same sequence?
The binding signal was 1.35 fold enrichment (6-mer frequency, TF over GST control).

And the binding signal (ETV2)?
Its binding signal is 1.3 fold enrichment (6-mer frequency, TF over GST control).

What about the binding signal (ELF3) of the same sequence?
The binding signal was 1.35 fold enrichment (6-mer frequency, TF over GST control).

What about the binding signal (CRX) of the same sequence?
Its binding signal is 1.4 fold enrichment (6-mer frequency, TF over GST control).

What about the binding signal (ETV1) of the same sequence?
The binding signal was 1.42 fold enrichment (6-mer frequency, TF over GST control).

And the binding signal (ERF)?
The binding signal was 1.47 fold enrichment (6-mer frequency, TF over GST control).

And the binding signal (ETV3L)?
The binding signal was 1.49 fold enrichment (6-mer frequency, TF over GST control).

And the binding signal (ETS2)?
Its binding signal is 1.34 fold enrichment (6-mer frequency, TF over GST control).

And the binding signal (SPDEF)?
Its binding signal is 1.41 fold enrichment (6-mer frequency, TF over GST control).

What about the binding signal (ETV7) of the same sequence?
The binding signal was 1.24 fold enrichment (6-mer frequency, TF over GST control).

And the binding signal (ELF5)?
Its binding signal is 1.36 fold enrichment (6-mer frequency, TF over GST control).

And the binding signal (ETV3)?
Its binding signal is 1.32 fold enrichment (6-mer frequency, TF over GST control).

What about the binding signal (ETV6) of the same sequence?
Its binding signal is 1.39 fold enrichment (6-mer frequency, TF over GST control).
